In PubChem BioAssay:
Calls of active or inactive are those of the source. The rule behind the calls is not given here.

Experiment: inhibition of Brca1/Bard1 split-luciferase complementation, confirmation, counter-screen for Mdm2/MdmX interaction inhibitor project, luminescence, single concentration (AID 504668)
Details: Brca1/Bard1 bimolecular luciferase complementation counterscreen, at 8 µM, active compounds read high

SMILES	inhibition
ClC(Cl)(Cl)c1nc2ccccc2n2nncc12	31.8% (active)
Oc1ccc(CN2CCc3ccccc3C2)c2cccnc12	24.4% (active)
O=C(N/N=C(\Cc1ncc[nH]1)c1ccccc1)c1ccccc1	24.8% (active)
O=c1c2ccccc2nc(COc2ccccc2)n1/N=C/c1ccc(O)cc1O	31% (active)
O=c1nc(Nc2ccc(OCc3ccccc3)cc2)sc2ncccc12	23.4% (active)
COc1cc(Br)cc(/C=N/NC(=O)Cc2ccc(C(F)(F)F)cc2[N+](=O)[O-])c1O	32.8% (active)
Oc1c(C(c2ccccc2Cl)N2CCCC2)ccc2cccnc12 (stereo not given)	31.4% (active)
CCN(CC)C(=O)CN1C(=O)/C(=C/c2ccccc2)SC1=S	27.6% (active)
COc1ccc(-n2c(SCC(=O)Nc3ncc(Cl)cc3Cl)nc3ccccc32)cc1	29.2% (active)
S=c1[nH]nc(-c2cc(-c3ccccc3)n[nH]2)n1/N=C/C(Br)=C/c1ccccc1	24.2% (active)
Cc1ccc(OC(F)F)c(NC(=O)Nc2cccc(C(F)(F)F)c2)c1	23.7% (active)
CCc1ccc2c(c1)C1(NN=C(c3cccc4ccccc34)S1)C(=O)N2 (stereo not given)	30% (active)
CCOc1ccc(CNC(=O)c2cc3oc4ccccc4c3n2C)cc1	25.6% (active)
COc1cccc(C(NC(C)=O)c2ccc3cccnc3c2O)c1 (stereo not given)	29.3% (active)
Cc1cc(C)nc(SCc2ccc(C(=O)N/N=C/c3cccc(O)c3O)cc2)n1	35.2% (active)
CCC(=O)NC(c1ccc(OC)cc1)c1cc(Cl)c2cccnc2c1O (stereo not given)	25.5% (active)
Cc1ccc(S(=O)(=O)c2nc(S(=O)(=O)c3ccccc3)sc2N2CCN(C)CC2)cc1	23.7% (active)
Oc1c(C(c2cccs2)N2CCN(c3ccccc3)CC2)ccc2cccnc12 (stereo not given)	23.1% (active)
N#Cc1c2ccc(O)cc2n2ccccc12	35.2% (active)
N=c1c2c(-c3ccccc3)c(-c3ccccc3)n(Cc3ccco3)c2ncn1Cc1ccccc1	23% (active)

SMILES	inhibition
CC(Oc1ccc(Br)cc1)C(=O)Nc1nc(-c2ccccn2)cs1 (stereo not given)	35.4% (active)
c1ccc(CNc2nc(-c3ccccn3)nc3ccccc23)cc1	23.3% (active)
COc1ccc(-c2nc(CN3CCN(c4cc(C)nc(C)c4)CC3)c(C)o2)c2ccccc12	34.4% (active)
CCCCCCCCCCOC(=O)Cn1c(COc2cccc(C)c2)[n+](C)c2ccccc21	24.9% (active)
CC(=O)c1ccc(NC(=O)c2cc(CC(C)C)nc3ccccc23)cc1	33.6% (active)
CCOc1ccc(CN2CCN(CC(O)Cn3c4ccccc4c4ccccc43)CC2)cc1 (stereo not given)	35.8% (active)
COc1ccc(C2=Nn3c(nnc3-c3ccccc3F)SC2)cc1OC1CCOC1 (stereo not given)	33.4% (active)
CC(C)Cn1c(=O)c(C(=O)Nc2ccccc2S(N)(=O)=O)c(O)c2ccccc21	26.4% (active)
COc1ccc(C2=Nn3c(nnc3-c3ccccc3F)SC2)cc1OC1CCCC1	28.6% (active)
CCOC(=O)c1c(-c2ccccc2)oc2ccc(OCC(O)CN(C)C)cc12 (stereo not given)	32.5% (active)
CCN(C[C@H]1N[C@@](CC)(C(=O)OC)[C@H]2C(=O)N(Cc3ccccc3)C(=O)[C@@H]12)S(=O)(=O)c1ccc(-c2ccccc2)cc1	34% (active)
COc1ccc(CCNC(=O)c2cc3c(=O)n4ccccc4nc3n(Cc3ccco3)c2=N)cc1OC	26.2% (active)
CCOc1cc(/C=N/NC(=O)Cc2ccc(C(F)(F)F)cc2[N+](=O)[O-])c(Br)cc1OC	30.8% (active)
O=C(N/N=C(\Cc1ncc[nH]1)c1ccccc1)c1ccncc1	30.3% (active)
Oc1c(C(c2ccccn2)N2CCC(Cc3ccccc3)CC2)cc(Cl)c2cccnc12 (stereo not given)	33.2% (active)
CC(C)(C)c1cc(C(=O)N/N=C/c2ccccc2O)n(-c2ccccc2)n1	28.9% (active)
COC(=O)C1=C(C)NC(C)=C(C(=O)OC)C1c1ccccc1[N+](=O)[O-]	28% (active)
Cc1ccc(S(=O)(=O)CCc2nc3ccccc3n2CCC#N)cc1	32.2% (active)
COc1cccc(/C=N/Nc2ncnc(Cl)c2N)c1O	30.7% (active)
CCN1CCN(Cc2ccc(NC(=O)c3ccc(C)c(NC(=O)c4cccc(-c5cn[nH]c(=O)c5)c4)c3)cc2C(F)(F)F)CC1	32% (active)
